From PubChem BioAssay
This is a sample that favours compounds with a hit; in the whole collection about 3.8% have one here.
Jurkat NFkB inh: inhibitors of the PMA/ionomycin-induced NF-kB reporter in Jurkat cells; AID 435003; inhibition, % at 4 µM; PMA/ionomycin-induced NF-kB luciferase reporter, luminescence; 0.53% of 330,000 active; in the data active = inhibition above about 50%
Beta cell apopt: beta cell apoptosis inhibition; INS-1E cytokine-induced death, ATP luminescence, 48 h; percent of positive-control rescue, neutral wells zero; protection from apoptosis, % (concentration not given with the values); 0.8% of 300,000 active;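 active = Every replicate reaches about 75%, or at least half do and their mean reaches it too, limit read from the data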;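 also: higher means more ATP so stronger rescue from cytokine killing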
NTR1 ag: NTR1 (human) agonism | P30989 | NTR1-U2OS beta-arrestin-GFP spot imaging, agonist mode | activation, % at 20 µM | 0.17% of 330,000 active | AID 493036;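 active = activation at or above 40% of the spot to cytoplasm intensity ratio, with at least 20 cells analyzed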
Target sequence (P30989 whole entry, looked up): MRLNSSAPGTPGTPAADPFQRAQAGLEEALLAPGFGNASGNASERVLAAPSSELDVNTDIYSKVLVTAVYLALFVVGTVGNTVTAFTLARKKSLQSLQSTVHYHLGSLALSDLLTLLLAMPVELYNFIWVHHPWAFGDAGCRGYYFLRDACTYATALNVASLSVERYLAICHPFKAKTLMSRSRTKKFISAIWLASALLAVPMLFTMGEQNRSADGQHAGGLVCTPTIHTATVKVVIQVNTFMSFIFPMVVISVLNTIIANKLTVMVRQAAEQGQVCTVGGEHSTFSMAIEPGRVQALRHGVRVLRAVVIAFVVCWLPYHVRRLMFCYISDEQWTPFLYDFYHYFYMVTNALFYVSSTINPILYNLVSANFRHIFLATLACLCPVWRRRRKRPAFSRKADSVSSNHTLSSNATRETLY
697 NFkB inh: lowers PMA/ionomycin-induced NF-kB signal in 697 B cells. 697 B-cell NF-kB luciferase reporter, 16 h. inhibition, % at 4 µM. AID 435022. 0.33% of 330,000 active; in the data active = inhibition above about 35%
A1 inh: inhibitors of the anti-apoptotic protein A1, read as caspase activation | MEF A1-2A-BIM cells, Caspase-Glo 3/7 luminescence, 3 h; percent of clofoctol response, vehicle zero | caspase activation, % (no concentration beside the values) | 0.066% of 330,000 active;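 active = over half of replicate activation scores above 10%, or exactly half above 10 with the replicate mean above 10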
Mdm2 MdmX PPI: inhibitors of human Mdm2/MdmX interaction | inhibition, % at 8 µM | 3% of 330,000 active | SaOS-2 split-luciferase Mdm2/MdmX complementation, luminescence | O15151+Q00987;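 active = inhibition of at least 50% at 8 µM in the primary screen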
Jurkat NFkB conf: inhibitors of the PMA/ionomycin-induced NF-kB reporter in Jurkat cells, retest; shares compounds with Jurkat NFkB inh; Jurkat NF-kB luciferase, 16 h; inhibition, % at 4 µM; 27% of 2,700 active;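 active = inhibition reaching about 45% at 4 µM in either replicate, limit read from the data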
Numbers stand for hits; – = inactive; · = not tested or not shown.

SMILES	Jurkat NFkB inh	Beta cell apopt	NTR1 ag	697 NFkB inh	A1 inh	Mdm2 MdmX PPI	Jurkat NFkB conf
c1ccc(-c2nc3nc4ccccc4nc3n2Cc2ccco2)cc1	–	–	–	–	–	–	·
O=C(N/N=C/c1ccc([N+](=O)[O-])s1)C(O)c1ccccc1 (stereo not given)	–	94	–	–	–	–	·
N#C/C(=C\c1ccccc1)C(=O)NNS(=O)(=O)c1ccc(Br)cc1	–	–	–	–	–	–	·
Cc1ccccc1OCc1nc2ccccc2c(=O)n1/N=C/c1c[nH]c2ccccc12	–	–	–	–	–	–	·
CCCC1=Nc2cc(C(=O)N3CCC(C(=O)OCC)CC3)ccc2Sc2ccccc21	–	–	–	–	–	–	·
Cc1noc(C)c1COc1ccc(C(=O)NNC(=O)c2ccccc2F)cc1	56	–	–	–	–	–	–
Cn1cc(/C=N/n2cnc3scc(-c4ccccc4)c3c2=O)c2ccccc21	63	–	–	–	–	–	–
CCC(=O)Nc1ccc2c(c1)C(=O)c1ccccc1C2=O	–	–	–	–	–	–	–
Cc1ccc(Nc2nc(-c3ccc(F)cc3)cs2)nc1	–	·	–	–	–	–	–
N/C(=N\OC(=O)c1ccccc1Cl)c1ccc(Cl)cc1	–	–	–	–	–	–	–
O=[N+]([O-])c1ccc(N2CCN(c3cccc(Cl)c3)CC2)cn1	52.5	–	–	–	–	–	–
CSCCC1NC(=O)N(CC(=O)Nc2ccc3c(c2)OCCO3)C1=O (stereo not given)	–	–	–	–	–	–	·
COc1cc(CCC(=O)Nc2ncc(C)s2)cc(OC)c1OC	–	–	–	–	–	–	·
Cc1ccccc1NC(=O)c1nc(S(C)(=O)=O)ncc1Cl	–	–	–	–	–	–	·
NC(=O)CC(NC(=O)c1ccc(Br)cc1)c1ccc(N2CCCCCC2)c([N+](=O)[O-])c1 (stereo not given)	53.8	–	–	–	–	–	–
CCOc1ccc(NC(=O)c2cc3c(C)nc4ccccc4c3o2)cc1	59.6	–	–	–	–	–	–
Cc1cc(C)c2c(N)c(C(=O)Nc3ccc(F)cc3)sc2n1	–	·	–	–	–	–	–
COc1cc(NC(=O)C2=CC(c3cccs3)=NS(=O)(=O)N2C)cc(OC)c1OC	–	–	–	–	–	–	·
N/C(=N\OC(=O)c1ccc(Cl)cc1)c1cccnc1	–	–	–	–	–	–	·
S=c1nc(-c2ccc(Br)cc2)oc2c1CCCC2	–	–	–	–	–	–	·
Cc1ccc(CNC(=O)COc2ccc(C)nc2[N+](=O)[O-])cc1	87.1	–	–	–	–	–	–
CC(=O)Nc1cccc(-c2csc(Nc3ccc(Cl)cn3)n2)c1	–	·	–	–	–	–	–
C/C(=N\NC(=O)c1ccccc1Cl)c1ccccn1	89	93	–	–	–	–	–
COc1cc(NCCCCCCCN)c2ncccc2c1	93.3	–	–	–	–	–	60.3
CC(=O)n1c2ccccc2c2ccccc21	–	·	–	–	–	–	·
SMILES	Jurkat NFkB inh	Beta cell apopt	NTR1 ag	697 NFkB inh	A1 inh	Mdm2 MdmX PPI	Jurkat NFkB conf
CSc1ccc(CN2CCN(Cc3ccc([N+](=O)[O-])cc3)CC2)cc1	55	–	–	–	–	–	–
Cc1ccc2c(c1)Sc1c(ccc3ccccc13)N2	–	104	–	–	–	–	–
O=C(CCc1c[nH]c2ccccc12)OCc1cccc(C(F)(F)F)c1	51	–	–	–	–	–	–
c1csc(-c2csc3ncnc(NCCCN4CCOCC4)c23)c1	–	76	–	–	–	–	·
O=[N+]([O-])c1ccc(N2CCN(c3ccccn3)CC2)c(Cl)c1	–	–	–	–	–	–	·
COCCOC(=O)c1[nH]c2c(c1C)C(=O)CC(c1cc(OC)ccc1OC)C2 (stereo not given)	–	–	–	–	–	–	·
O=C(O)CCCCCNC(=O)c1ccc(Br)cc1	–	–	–	–	–	–	·
Cc1ccc2ccc3ccc(C)nc3c2n1	–	78	–	–	–	–	·
Cc1cc(C)c(C#N)c(N2CCN(Cc3ccccc3)CC2)n1	–	·	–	–	·	–	·
CC(C)NC(=O)CN1C(=O)C(C)(C)Oc2ccc(C(=O)NC3CCCCC3)cc21	–	–	–	–	–	–	·
CCOc1ccc(CCNC(=O)CCn2ccc3cc(S(=O)(=O)N4CCCC4)ccc32)cc1	–	–	–	–	–	–	·
COc1ccc(Nc2nc(N3CCCC3)c3ccccc3n2)cc1	57.8	81.4	–	–	–	–	–
Cc1ccc(-n2nc3c(N4CCC(C(=O)NCc5cccc(F)c5)CC4)nnc(C)c3c2C)cc1	–	–	–	–	–	–	·
COc1ccc(CC(=O)OCC(=O)NC2CCCC(C)C2C)cc1 (stereo not given)	–	–	–	–	–	–	·
C=CCSc1nnc(-c2ccc(Cl)cc2Cl)o1	–	–	–	–	–	–	–
O=C(CC(Nc1ccc(F)cc1)C(=O)O)c1ccccc1 (stereo not given)	–	–	–	–	–	–	–
CCCn1c(=O)n(C)c(=O)c2c(SC(C)C(=O)NCC3CCCO3)nc(CC(C)C)nc21 (stereo not given)	–	–	–	–	–	–	·
COC(=O)[C@H](CC(C)C)N(Cc1ccccc1)S(=O)(=O)N(Cc1ccc(OC)cc1)[C@@H](CC(C)C)C(=O)OC	–	116	–	–	–	–	·
Cc1cc(C(=O)Nc2cccc(C(=O)O)c2)oc1C	56.0	–	–	–	–	–	–
Cc1cc(C)c(C)c(OC(=O)c2sc(Cl)nc2C)c1	72	–	–	–	–	–	–
Cc1cccc(N2CCN(C(=O)CN3C(=O)NC4(CCCCCC4)C3=O)CC2)c1C	–	·	–	–	·	–	·
O=C(NCc1ccc(F)cc1)c1ccccc1OCc1ccccc1	–	–	–	–	–	–	·
NC(=O)C1CCCN(C(=O)CN2C(=O)NC(c3ccccc3)(c3ccccc3)C2=O)C1 (stereo not given)	–	·	–	–	·	–	·
OC(CN1C2=NCCN2c2ccccc21)c1ccc2c(c1)OCO2 (stereo not given)	62.9	–	–	–	–	–	–
CCOc1ccccc1NC(=O)Cn1nnc(C(=O)NCc2ccco2)c1N	69	–	–	–	–	–	56
CCOC(=O)c1ccc(N/C=C/C(=O)c2ccccc2)cc1	–	–	–	–	–	–	·
CCCCn1c(-c2ccc(OC(F)F)cc2)nc2c1c(=O)[nH]c(=O)n2CC(C)C	–	–	–	–	–	–	·
CC(=O)c1ccc(NC(=O)NC2CCCCCCC2)cc1	–	–	–	–	–	–	–
